Some test systems named below: NCI-H23 lung; NCI-H226 lung; NCI-H322M lung; HOP-62 NSCLC; NCI-H460 lung; HOP-92 NSCLC; NCI-H522 lung; A549/ATCC NSCLC; 786-0 renal; COLO 205 colon; DU-145 prostate; K-562 leukemia; MALME-3M melanoma; MDA-MB-231 breast; RXF 393 renal; SF-268 CNS; SF-295 CNS; SF-539 CNS; UACC-257 melanoma; M14 melanoma.
Common to all, as to assay: NCI-60 one-dose screen, 48 h (100 = growth as untreated, 0 = no growth, -100 = all killed)
Holding throughout (settings): 10 µM unless noted

Compounds without any hit were thinned out: in the full panel of roughly 83,000, 20% have a hit.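 Each cell line was grown in a 96-well plate and treated with one concentration of compound for 48 hours. Values below 10 were considered active.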 Unmarked numbers belong to inactive results. Active and inactive are the calls of the source.

For `COc1cc(-c2cc(-c3ccc(Nc4nc(Nc5ccc(Cl)cc5)nc(Nc5ccc(Cl)cc5)n4)cc3)no2)cc(OC)c1OC`, the growth is 88.3% in the experiment on NCI-H23 lung; 78% in the experiment on NCI-H226 lung; 80.8% in the experiment with NCI-H322M lung; 70.3% with HOP-62 NSCLC; 76.2% in the experiment with NCI-H460 lung; 37.9% in the experiment on HOP-92 NSCLC. Besides, the growth in the experiment with NCI-H522 lung was 76.5%; with A549/ATCC NSCLC, 66.7%; with 786-0 renal it was 72.7%; in the experiment with COLO 205 colon, 51.5%; in the experiment on DU-145 prostate, 80.6%; in the experiment with K-562 leukemia it was 50.9%. The growth in the experiment with MALME-3M melanoma is 88.7%; in the experiment on MDA-MB-231 breast it was 64.4%; in the experiment with RXF 393 renal it was 33.9%; in the experiment with SF-268 CNS, 67.9%; with SF-295 CNS it was 62.3%; with SF-539 CNS, 74.9%. In addition, the growth with UACC-257 melanoma was 100%; in the experiment on M14 melanoma it was 68.3%.

With `N#Cc1ccc(/C=C/c2cn(-c3ccccc3)nc2-c2cccc([N+](=O)[O-])c2)cc1`, the growth with NCI-H23 lung is 56.4%; in the experiment on NCI-H226 lung, 6.28% (active); with NCI-H322M lung it was 62.9%; in the experiment on HOP-62 NSCLC, 37.8%; in the experiment on NCI-H460 lung, 40.1%; with HOP-92 NSCLC it was 74.6%. The growth with NCI-H522 lung was 20.1%; in the experiment with A549/ATCC NSCLC, 49.5%; in the experiment on 786-0 renal, 58.7%; in the experiment with COLO 205 colon it was 83.6%; in the experiment with DU-145 prostate, 59.5%; in the experiment with K-562 leukemia, 61.2%. The growth was 50.3% in the experiment on MALME-3M melanoma; 36.1% in the experiment with MDA-MB-231 breast; 67.1% with RXF 393 renal; 56.5% in the experiment on SF-268 CNS; 62.5% in the experiment on SF-295 CNS; 65.7% in the experiment with SF-539 CNS. The growth with UACC-257 melanoma is 70.2%; in the experiment with M14 melanoma, 68.8%.

Turning to `CCNC(=O)N1CCc2c(Br)c3c(c(OC)c2C1Cc1ccc(OC)cc1)OCO3` (stereo not given), the growth with NCI-H23 lung is 60.8%; with NCI-H226 lung, 70.8%; with NCI-H322M lung it was 52.9%; in the experiment with HOP-62 NSCLC, 36.3%; in the experiment with NCI-H460 lung, 15.2%; in the experiment on HOP-92 NSCLC, 40.6%. Also, the growth was 25.5% with NCI-H522 lung; 34.2% in the experiment with A549/ATCC NSCLC; 31.2% in the experiment on 786-0 renal; 3.06% (active) in the experiment on COLO 205 colon; 54.5% in the experiment on DU-145 prostate; 20% in the experiment on K-562 leukemia. Further, the growth was 33.8% in the experiment on MALME-3M melanoma; 47.3% in the experiment with MDA-MB-231 breast; 17% with RXF 393 renal; 43.5% in the experiment on SF-268 CNS; 25.5% in the experiment on SF-295 CNS; 22.6% with SF-539 CNS. For the same compound, the values for the growth in the experiment with UACC-257 melanoma and in the experiment on M14 melanoma were 65.4% and 11.6%, respectively.

With `CN(C)CCC(=O)C1CC1`, the growth was 97% with NCI-H23 lung; 102% with NCI-H226 lung; 98.4% in the experiment on NCI-H322M lung; 91.2% in the experiment on HOP-62 NSCLC; 103% in the experiment with NCI-H460 lung; 101% in the experiment on HOP-92 NSCLC. For the same compound, the growth is 97.1% in the experiment with NCI-H522 lung; 103% with A549/ATCC NSCLC; 99.4% in the experiment on 786-0 renal; 112% in the experiment with COLO 205 colon; 111% in the experiment with DU-145 prostate; 102% in the experiment on K-562 leukemia. In addition, the growth is 102% in the experiment on MALME-3M melanoma; 103% in the experiment on MDA-MB-231 breast; 104% with RXF 393 renal; 102% in the experiment with SF-268 CNS; 116% in the experiment on SF-295 CNS; 107% with SF-539 CNS. Besides, the growth in the experiment on UACC-257 melanoma was 91.7%; in the experiment on M14 melanoma, 104%.

On to `CCOC(=O)C/C(=N\Nc1cc(=O)[nH]c2ccc(C)cc12)C(=O)OCC`, for which the growth is 103% with NCI-H23 lung; 93.3% in the experiment on NCI-H226 lung; 98% in the experiment on NCI-H322M lung; 107% in the experiment on HOP-62 NSCLC; 104% with NCI-H460 lung; 79.8% in the experiment with HOP-92 NSCLC. Further, the growth in the experiment with NCI-H522 lung was 99.4%; in the experiment on A549/ATCC NSCLC, 107%; with 786-0 renal, 109%; in the experiment with COLO 205 colon, 124%; in the experiment on DU-145 prostate, 108%; in the experiment with K-562 leukemia it was 89.4%. For the same compound, the growth with MALME-3M melanoma was 98%; in the experiment on MDA-MB-231 breast, 96.3%; in the experiment on RXF 393 renal, 108%; with SF-268 CNS, 99.5%; in the experiment with SF-295 CNS, 105%; with SF-539 CNS, 103%. Further, the results for the growth with UACC-257 melanoma and in the experiment with M14 melanoma were 105% and 106%, respectively.

With `CN(C)c1ccc(CNCCO)cc1`, the growth is 107% in the experiment on NCI-H23 lung; 91.9% with NCI-H226 lung; 104% in the experiment on NCI-H322M lung; 76.3% in the experiment with HOP-62 NSCLC; 105% with NCI-H460 lung; 75.1% in the experiment on HOP-92 NSCLC. The growth in the experiment on NCI-H522 lung is 43.5%; in the experiment on A549/ATCC NSCLC, 76%; with 786-0 renal, 86.1%; with COLO 205 colon, 85.7%; in the experiment on DU-145 prostate, 105%; in the experiment on K-562 leukemia, 97.9%. The growth was 103% with MALME-3M melanoma; 110% in the experiment with MDA-MB-231 breast; 113% with RXF 393 renal; 101% with SF-268 CNS; 103% in the experiment on SF-295 CNS; 97.5% in the experiment on SF-539 CNS. Besides, the growth is 85.4% with UACC-257 melanoma and 96.7% in the experiment with M14 melanoma.

Turning to `OC1CSSC1Cn1cnc2c(Nc3ccc(OCc4cccc(F)c4)c(Cl)c3)ncnc21` (stereo not given), the growth in the experiment on NCI-H23 lung was -69.4% (active); with NCI-H226 lung, 4.07% (active); with NCI-H322M lung, -27.8% (active); in the experiment with HOP-62 NSCLC, -27.2% (active); with NCI-H460 lung, -6.17% (active); in the experiment on HOP-92 NSCLC it was 139%. In addition, the growth is -31.6% (active) with NCI-H522 lung; 3.03% (active) with A549/ATCC NSCLC; 69.5% with 786-0 renal; -58.3% (active) in the experiment on COLO 205 colon; -36.8% (active) in the experiment on DU-145 prostate; -56.7% (active) in the experiment with K-562 leukemia. The growth in the experiment with MALME-3M melanoma was -5.08% (active); with MDA-MB-231 breast, -59.2% (active); with RXF 393 renal, 42.3%; in the experiment on SF-268 CNS, -41.5% (active); in the experiment with SF-295 CNS it was 4.71% (active); in the experiment on SF-539 CNS, -3.08% (active). The figures for the growth in the experiment on UACC-257 melanoma and in the experiment on M14 melanoma were 26.6% and -81.1% (active), respectively.

For the origin of these results see PubChem BioAssay (NCI).
